Records with an inconclusive call do not appear. Activity calls are given as the source filed them. Calls follow the shape of the dose curve; as a rule, active = well fitted cell-killing curve with a large enough effect; inconclusive = small, poorly fitted or top-dose-only effect, or effect the other way; inactive = flat fitted curve, though single readings scatter.
% is scaled to controls: 0 for no effect and ±100 for the full control effect; potency is read from the fitted curve at half-maximal effect.

The experiment can be described thus: MultiTox-Fluor Cytotoxicity Assay - LYMP1-002 - Live Cells (AID 955). The conditions noted are these: LYMP1-002 lymphoblastoid live-cell protease fluorescence viability; series mostly up to 46.1 µM; viability change, negative = cytotoxic: at the top concentration. The text has this:
NIH Chemical Genomics Center [NCGC]
NIH Molecular Libraries Screening Centers Network [MLSCN]
National Institutes of Environmental Health Sciences [NIEHS]
National Toxicology Program [NTP]
We have developed a 1536-well cell-based assay for quantitative high throughput screening (qHTS) against a number of cell lines to determine in vitro cytotoxicity of small molecules. This particular assay uses a human lymphoblastoid cell line (LYMP1-002) purchased from Coriell Institute.
NCGC Assay Protocol Summary:
The MultiTox-Fluor Cytotoxicity Assay (Promega) is a homogeneous method to simultaneously measure the relative number of live and dead cells in culture by detecting changes in cell membrane integrity. There are two fluorogenic peptide substrates in the assay reagent. Viable cells are determined when the cell-permeant substrate (GF-AFC) enters the cell and is cleaved by protease from live cells resulting in liberated fluorophore. This live-cell protease activity restricted to viable cells is proportional to cell number. The dead cells are determined by using fluorogenic cell-impermeant peptide substrate (bis-AAF-R110) which cleaved by dead cell proteases leaking from damaged cell membrane.
Using the MultiTox-Fluor Cytotoxicity Assay, the relative number of live cells was measured in the lymphoblastoid cell line with complete culture medium following compound treatment for 16 hours. The assay was performed in opaque black Kalypsys 1536-well plates. In the screen, tetraoctylammonium bromide was used as positive control. Library compounds were measured for their ability to cause acute toxicity in the cell line, as reflected by a decrease in live cell protease activity, in a concentration-dependent manner. […] AC50 values were determined from concentration-response data modeled with the standard Hill equation.
qHTS protocol for MultiTox-Fluor Cytotoxicity assay
[Step] [Parameter] [Value] [Description]
1. Reagent; 5 uL; 2500 lymphoblastoid cells/well
2. Time; 5 hr; 37 C incubation
4. Controls; 23 nL; Tetraoctylammonium bromide 6.4pM to 92 uM
5. Time; 16 hr; 37 C incubation
6. Reagent; 5 uL; MuliTox-Fluor Assay reagent
7. Time; 60 min; Room Temperature
8. Detection; live-cell fluorescence (Ex/Em=405/510); EnVision plate reader
Keywords: cell viability, cytotoxicity, lymphoblastoid cell line, fluorescence, NTPHTS, NTPHTS_NCGC, NIEHS, EPA, DSSTox, MLSMR, MLSCN, NIH Roadmap, qHTS, NCGC
As to `O=c1c(-c2ccc(O)cc2)coc2cc(O)ccc12`, the “viability change, negative = cytotoxic” value was -0.574% (inactive).

`CCCNC(=O)NS(=O)(=O)c1ccc(Cl)cc1`: the “viability change, negative = cytotoxic” value is 1.42% (inactive). With `CCCCC1C(=O)N(c2ccccc2)N(c2ccccc2)C1=O`, the “viability change, negative = cytotoxic” value was 4.77% (inactive). With `CC/C(=C(\c1ccccc1)c1ccc(OCCN(C)C)cc1)c1ccccc1`, the Potency was 31.6 µM (active). Turning to `O=c1c(O)c(-c2ccc(O)cc2)oc2cc(O)cc(O)c12`, the “viability change, negative = cytotoxic” value was -10.2% (inactive). Consider `CC1=C(/C=C/C(C)=C/C=C/C(C)=C/C(=O)Nc2ccc(O)cc2)C(C)(C)CCC1`, for which the Potency is 25.1 µM (active). Turning to `O=C(O)Cc1cccc2ccccc12`, the “viability change, negative = cytotoxic” value was 2.97% (inactive). The same measure, in the same setting: the value for `O=C(O)c1cc(O)c2c(c1)C(=O)c1cccc(O)c1C2=O` was -6.54% (inactive); that for `CCn1cc(C(=O)O)c(=O)c2ccc(C)nc21` was 5.79% (inactive); that for `CC(=O)c1ccc(S(=O)(=O)NC(=O)NC2CCCCC2)cc1` was 1.91% (inactive). Turning to `O=c1[nH]cnc2c1ncn2[C@H]1CC[C@@H](CO)O1`, the “viability change, negative = cytotoxic” value is -2.83% (inactive).

Consider `O=C1NC(=O)C(c2ccccc2)(c2ccccc2)N1`, for which the “viability change, negative = cytotoxic” value is 0.909% (inactive). Turning to `CC(=O)O[C@]1(C(C)=O)CC[C@H]2[C@@H]3C=C(Cl)C4=CC(=O)[C@@H]5C[C@@H]5[C@]4(C)[C@H]3CC[C@@]21C`, the “viability change, negative = cytotoxic” value is -11.2% (inactive).

On to `CN(C)CCC(c1ccccc1)c1ccccn1` (centres undefined), for which the “viability change, negative = cytotoxic” value was 1.86% (inactive).

Source of the values: PubChem BioAssay (NCATS).
